Screening data (PubChem)
Sampled rows, rich in hits. Any-hit rate of the full collection: about 3.5%.
FBW7 act: human FBW7 E3 ligase activation, primary screen. Q969H0. normalized activity (activation), % at 26.1 µM. hit rate 0.13% among 650,000. AlphaScreen FBW7–phospho-cyclin E peptide binding, activator screen; in the data active means normalized activity above about 1.9%;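 further: purified mutant Fbw7 with reduced substrate affinity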
TEAD-YAP inh: TEAD-YAP interaction inhibition. HEK-TIYL cells, TEAD-Gal4/YAP UAS-luciferase luminescence. inhibition, % at 9.12 µM. hit rate 1.4% among 640,000; in the data active means inhibition above about 32%;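 further: 0% = median of test compound wells and 100% = reference inhibitor wells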
MITF primary: human MITF inhibition, primary screen | O75030 | AID 1259374 | inhibition, % at 2.6 µM | hit rate 0.91% among 650,000 | AlphaScreen MITF homodimerization, bead proximity signal; in the data active means inhibition above about 50%;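 further: 0% = vehicle wells with protein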
Target sequence (O75030 whole entry, looked up): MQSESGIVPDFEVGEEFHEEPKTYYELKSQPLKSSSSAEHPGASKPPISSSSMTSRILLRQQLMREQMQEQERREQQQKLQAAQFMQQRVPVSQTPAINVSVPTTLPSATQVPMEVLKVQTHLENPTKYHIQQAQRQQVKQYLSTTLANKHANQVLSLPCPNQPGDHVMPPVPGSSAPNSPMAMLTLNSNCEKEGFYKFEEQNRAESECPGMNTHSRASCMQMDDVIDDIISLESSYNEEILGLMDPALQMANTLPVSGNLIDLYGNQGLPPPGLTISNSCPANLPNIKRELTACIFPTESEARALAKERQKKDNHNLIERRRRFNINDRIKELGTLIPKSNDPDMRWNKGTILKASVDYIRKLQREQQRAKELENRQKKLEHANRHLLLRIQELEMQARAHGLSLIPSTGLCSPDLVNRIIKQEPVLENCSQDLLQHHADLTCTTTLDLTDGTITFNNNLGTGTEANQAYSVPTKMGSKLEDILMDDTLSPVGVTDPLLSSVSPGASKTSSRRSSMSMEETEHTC
GPR151 activ: activators of human GPR151; PathHunter beta-arrestin GPR151 cells, luminescence; activation, % at 11.2 µM; hit rate 1% among 650,000; AID 1508602; in the data active means activation above about 4.9%;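 further: 0% = median of compound wells and 100% = cells with positive control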
GPR151 confirm: confirmation of human GPR151 activators. activation, % at 11.2 µM. AID 1508609. 6,700 tested, under 10 active. GPR151 PathHunter beta-arrestin cells, luminescence, 90 min; % of EA-reagent control over plate median. shares compounds with GPR151 activ;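 active means mean percent activation across replicates above the confirmation screen cutoff of 4.91%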
GPR119 counter: GPR119 activation, counter-screen for GPR151 activators; shares compounds with GPR151 activ; GPR119 PathHunter beta-arrestin cells, luminescence, 90 min; 0 = compound-well median, 100 = enzyme-acceptor control; hit rate 0.3% among 6,700; activation, % at 11.2 µM;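 active means mean percent activation in the counterscreen above 29.09%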;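 further: counterscreen on off-target GPR119 to flag nonselective hits from the GPR151 activator screen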
* marks the source's active call; other numbers are inactive results; . = no result given; ! = not confirmed by another sample.

SMILES | FBW7 act | TEAD-YAP inh | MITF primary | GPR151 activ | GPR151 confirm | GPR119 counter
COc1cc(OC)cc(C(=O)NC(=S)N2CC3CC(C2)c2cccc(=O)n2C3)c1 (stereo unspecified) | 0.2 | 1.0 | -3.3 | 7.5* | -0.7 | 2.2
CCOC(=O)C1=C(N)Oc2cc(O)ccc2C12C(=O)N1c3c(cccc32)C(C)CC1(C)C (stereo unspecified) | 0.0 | 8.0 | 6.4 | 0.0 | . | .
CCOC(=O)C1C2NC(=S)N(c3ccccc3)C1(C)Oc1ccccc12 (stereo unspecified) | -0.4 | -4.0 | 24.2 | 0.8 | . | .
CC(C)CCCn1c(O)c(/C=C2\C=CC=N2)c(=O)[nH]c1=O | -0.2 | 27.9 | 1.0 | 0.9 | . | .
O=C1Nc2ccc(Cl)cc2C(c2ccccc2Cl)=NC1O (stereo unspecified) | -0.1 | -18.5 | 5.8 | 6.8* | 1.0 | -4.6
CC(=O)NC1(c2ccccc2)CC(C)N(C)CC1C (stereo unspecified) | -0.1 | 6.8 | -27.5 | 5.0* | -0.3 | 6.9
CCCCNC(=O)N1c2ccc(C)cc2C2CN(C)CCC21 (stereo unspecified) | 0.0 | 5.1 | -1.9 | 5.9* | -0.6 | 6.1
CN1CCN(Cc2ccc(N(C)C)cc2)CC1 | -0.4 | -5.9 | -39.8 | 0.7 | . | .
CC(=O)c1ccc(N2CCN(Cc3cccc(C)c3)CC2)cc1 | -0.3 | -9.3 | 19.8 | -0.3 | . | .
O=C(C1CN(CCc2c[nH]c3ccccc23)CCN1)N1CCOCC1 (stereo unspecified) | -0.1 | -2.5 | 7.3 | 5.1* | -0.8 | -14.6
CN1C(=O)NC(=O)/C(=C/c2ccc(-c3ccccc3[N+](=O)[O-])o2)C1=O | -0.1 | 4.0 | 0.9 | 5.0* | -1.3 | -14.3
N#CC1=C(N)Oc2c(c(=O)oc3ccccc23)C1c1ccccc1OC(=O)N1CCOCC1 (stereo unspecified) | 1.0 | 1.9 | 10.3 | 0.3 | . | .
O=c1c2ccccc2nc(/C=C/c2ccco2)n1-c1ccc(O)cc1 | -0.2 | 10.6 | 13.4 | 5.1* | 2.5 | 9.7
CC(=O)c1ccc(OCC(=O)N2CCCC(N(C)CCc3ccccc3)C2)cc1 (stereo unspecified) | 0.1 | -2.0 | 18.7 | 5.0* | 1.2 | 5.1
C[C@H]1C/C=C/[C@H]2[C@@H]3O[C@]3(C)[C@@H](C)[C@H]3[C@H](Cc4ccccc4)NC(=O)[C@]32OC(=O)O/C=C/[C@](C)(O)C1=O | 0.1 | -1.6 | 12.1 | 11.1* | 0.1 | -4.8
CCOc1ccc(-n2c(/C=C/c3ccc(OC)cc3)nc3ccccc3c2=O)cc1 | -0.1 | 11.9 | -8.2 | 0.1 | . | .
CCCN1CCC[C@@H]2Cc3nc(N)ncc3C[C@H]21 | -0.1 | -2.0 | 0.8 | -1.2 | . | .
CN1CCN(c2ccc(C(F)(F)F)cn2)CC1 | 0.6 | -5.2 | 10.9 | 1.5 | . | .
Cc1nn(Cc2ccccc2)c(Cl)c1C(=O)NC1CCCCCC1 | . | . | . | 7.4* | -0.8 | -10.0
CCc1nc(CN2CCCC(C(=O)c3ccc(Cl)cc3)C2)c(C)[nH]1 (stereo unspecified) | 0.7 | 18.8 | 0.3 | 3.3 | . | .
COc1ccc(CC(=O)N2CCN(Cc3nc(-c4ccc(Cl)cc4)cs3)CC2)cc1OC | 0.6 | 61.1* | 7.9 | 14.9* | -0.4 | 4.3
Cc1cc2oc(=O)c3c(c2c(O)c1CN1CCN(C)CC1)CCCC3 | 0.1 | 5.7 | -16.1 | 9.3* | -0.4 | 7.7
C=C[C@H]1CN2CC[C@H]1C[C@H]2[C@H](O)c1ccnc2ccccc12 | -0.1 | 20.2 | -0.7 | 5.4*! | -0.7 | 3.4
Cc1ccccc1NC(=O)CCC(=O)Nc1ccc(Cl)cc1C(=O)c1ccccc1 | -0.1 | 14.9 | 10.2 | -0.5 | . | .
C=CCOC(=O)C1C2NC(=S)N(c3cccc(Cl)c3)C1(C)Oc1ccccc12 (stereo unspecified) | -0.3 | -6.7 | -3.9 | 10.0* | -0.1 | 2.3
CN1C(=O)C(=Cc2cccc([N+](=O)[O-])c2)C(=O)N(C)C1=O | -1.0 | 1.4 | -18.3 | 0.0 | . | .
CC12C=CC(=O)C=C1CCC1C2CCC2(C)C(=O)CCC12 (stereo unspecified) | -0.2 | -16.2 | 6.7 | 5.1* | -0.3 | -5.5
OC1/C(=C/c2cccc(OCc3ccccc3)c2)N2CCC1CC2 (stereo unspecified) | 0.1 | -37.0 | 4.7 | 5.9* | -0.1 | 3.6
